Reference: PubChem BioAssay AID2401 (Southern Research Specialized Biocontainment Screening …, 2010)
The campaign covered roughly 2,200 compounds. About 530 (24%) were called active.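 How the source made its calls: active means inhibition above a set limit at one or more concentrations of the dose series; inactive means inhibition under that limit at every dose.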 The list is a sample of the results. Measured potencies and affinities stand elsewhere.

assay: nmpC-GFP reporter counter-screen in S. Typhimurium, dose response, counter-screen for PhoP regulon inhibitor project, Salmonella Typhimurium, GFP fluorescence (AID 2401); settings: 4 h; series mostly up to 150 µM;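 further: S. typhimurium with Mg-insensitive nmpC-GFP reporter grown at 10 µM Mg2+; drop in reporter fluorescence reflects general culture growth inhibition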

SMILES | outcome
Cc1nn(C)c(C)c1S(=O)(=O)N1CCC(C(=O)NC2CCCCC2)CC1 | inactive
Oc1[nH]c(=S)sc1/C=C1\C(c2ccccc2)=Nc2ccccc21 | inactive
C#CCn1c(=NC(=O)c2cc(Cl)sc2Cl)sc2cc(S(N)(=O)=O)ccc21 | inactive
O=C(O)C1(P(=O)(c2ccccc2)c2ccccc2)CCC1 | inactive
Cc1cc(C)c2c(=O)[nH]c(SCC(=O)Nc3ccc(N(C)C)cc3)nc2n1 | inactive
CC(C)c1ccc(O)c(NC(=O)c2cncc(Br)c2)c1 | inactive
Cc1cc2nn(-c3ccccc3)nc2cc1NC(=O)c1cccs1 | inactive
Cc1ccc(/C=C2\SC(=S)N(Cc3ccccc3)C2=O)o1 | inactive
O=C(Nc1ccsc1C(=O)NC1CCCCC1)c1ccccc1 | inactive
CCOC(=O)c1c(NC(=O)COc2ncnc3ccccc23)sc(C)c1CC | inactive
CCOC(=O)CCCc1c[nH]c2ccccc12 | inactive
O=C(c1ccccc1)c1coc2ccc(O)c(Cl)c12 | inactive
CCCCN(C)C(=O)c1cn(C)c2ccc(S(=O)(=O)N(C)C)cc2c1=O | inactive
Cc1nc(CC(=O)c2ccc(O)cc2O)cs1 | inactive
COC(=O)c1sccc1NC(=O)c1cccnc1 | inactive
O=C(CSc1ccc(Cl)cc1)Nc1ccccc1N1CCN(C(=O)c2ccc(Cl)cc2)CC1 | inactive
COc1ccc(-c2csc(Nc3cccnc3)n2)cc1 | inactive
CC(=O)NC12CC3CC(C1)CC(C(=O)OCC(=O)c1ccc4c(c1)OCCO4)(C3)C2 | inactive
COc1ccc(CC(=O)n2nc(-c3ccccc3)nc2NCc2ccco2)cc1 | inactive
CC(C)(C)c1ccc(C2CC2C(=O)N/N=C\c2cc3ccccc3nc2Cl)cc1 (stereo not drawn) | inactive
CCCCn1c(N)nc2ccccc21 | inactive
CCCn1c(N)nc2ccccc21 | inactive
CSc1nc2ccccc2n1Cc1cccc(F)c1 | inactive

SMILES | outcome
COc1ccc2c(c1)nc(N)n2Cc1ccccc1 | inactive
CCOC(=O)c1[nH]c2ccccc2c1NC(=O)NC1CCCCC1 | inactive
O=C(OCC#CCSc1nnc(-c2cccc3ccccc23)o1)c1ccco1 | inactive
Cc1ccc2nc(C(F)OC(F)(F)F)[nH]c2c1 (stereo not drawn) | inactive
O=C(CC1SC(=NCc2ccccc2)NC1=O)Nc1ccccc1 (stereo not drawn) | inactive
COc1ccc2ccccc2c1/C=N/NC(=O)c1sc(N)c(C#N)c1C | inactive
COc1ccc(OCCn2cc(/C=N/NC(=O)c3ccncc3)c3ccccc32)cc1 | inactive
COc1ccc(NC(=O)c2ccc(OC)cc2)cc1 | inactive
CC(=O)n1cc(/C=N/NC(=O)c2sc(C)nc2C)c2ccccc21 | inactive
CC(=O)c1c(C)nc(-c2ccc(Cl)cc2)nc1N=CN(C)C | inactive
O=C1CN(C(=O)COC(=O)CCC(=O)c2ccc3c(c2)OCCO3)c2ccccc2N1 | inactive
Cc1cccc(-n2c(N)cc(=O)[nH]c2=S)c1C | inactive
Oc1cccc2ccc[n+](CC(O)Cn3c4ccccc4c4ccccc43)c12 (stereo not drawn) | inactive
OCCN(CCO)CC(O)Cn1c2ccccc2c2ccccc21 (stereo not drawn) | inactive
Cc1cc(C)c(C#N)c(SCc2cn3ccccc3n2)n1 | inactive
CCCCNC(=O)Oc1cccc(N2CCCC2=O)c1 | inactive
COc1ccc(Cl)cc1C(=O)CSc1nc(N)cc(N)n1 | inactive
COc1ccccc1N1CCN(C/C(O)=C(\C#N)c2nc(-c3ccccc3)cs2)CC1 | inactive
Cc1nc(-c2ccccc2)cc(=O)[nH]1 | inactive
Cn1c(NCc2ccccc2O)nc2ccccc21 | inactive
CC(CCc1ccccc1)NC(=O)c1ccccc1 (stereo not drawn) | inactive
COCC(=O)N=Nc1c(O)[nH]c2ccccc12 | inactive
C/C(=N\NC(=S)Nc1ccc(F)cc1)c1ccc2c(c1)OCCO2 | inactive

SMILES | outcome
Nc1nonc1C(=O)NCCN=Cc1cc(Cc2ccccc2)cc(Br)c1O | inactive
COc1cccc(C=NCCNC(=O)c2nonc2N)c1O | inactive
Nc1nonc1-n1nnc(C(=O)N/N=C/c2ccc(Br)cc2)c1CSC1=NCCS1 | inactive
COC(=O)Cc1c(C)nc2nc(NCc3ccc(Cl)cc3)[nH]n2c1=O | inactive
CC(C)CNC(=S)NC1CCCC1 | inactive
O=C(OCC(=O)c1ccccc1Cl)c1cnccn1 | inactive
Cc1ccc(C(=O)C2COC(=O)C2)cc1 (stereo not drawn) | inactive
COc1ccc(S(=O)(=O)N2CCN(C(=O)c3c(C)nn(-c4ccccc4)c3Cl)CC2)cc1 | inactive
COc1ccccc1CC(=O)N1CCN(c2ccccn2)CC1 | inactive
COc1ccc(-n2c(C)cc(C(=O)Cn3nc(C(=O)O)c4ccccc4c3=O)c2C)cc1 | inactive
O=C(CN1CCCCC1)Nc1cccc2c1OCO2 | inactive
COc1ccccc1NS(=O)(=O)c1cc(NC(=S)Nc2cc(C)cc(C)c2)ccc1Cl | inactive
O=C(c1ccco1)N1CCN(c2ncnc3c2[nH]c2ccccc23)CC1 | inactive
CN(CC(=O)NCc1cccc(F)c1)C(=O)c1ccco1 | inactive
COCCCNc1ccnc2c(Cl)cccc12 | inactive
COC(=O)c1ccc(Sc2ccccc2NS(=O)(=O)c2ccc(C)cc2)nc1 | inactive
O=S(=O)(Nc1cc(Sc2cccc3cccnc23)c(O)c2ccccc12)c1ccc(F)cc1 | inactive
CC(=O)Nc1cccc(-c2csc(Nc3cccc(C)n3)n2)c1 | inactive
Cc1ccc(-n2c(C)cc(C3=NNC(=NC4CC4)SC3)c2C)cc1C | inactive
COc1ccc(NC(=O)c2sccc2SCC#N)cc1 | inactive
CCOC(=O)CN1C(=O)C(C)(C)Oc2ccc(C(=O)Nc3ccccc3OC)cc21 | inactive
C=CCSC1=Nc2sccc2C2=NC(=O)CN12 | inactive
Cc1ccn2cc(CSc3ccccc3N)nc2c1 | inactive

SMILES | outcome
COc1cccc(N=Cc2c[nH][nH]c2=O)c1 | inactive
CO/N=C\CC(=O)Nc1ccc(F)cc1 | inactive
COc1ccccc1N1CCN(C(=O)CSc2nc3ccccc3o2)CC1 | inactive
CCC(C)NC(=O)c1ccccc1NC(=O)C(C)N(c1ccccc1)S(C)(=O)=O (stereo not drawn) | inactive
FC(F)(F)COc1nc(OCC(F)(F)F)nc(N2CCN(c3ccccc3)CC2)n1 | inactive
CC(=O)Nc1nc2nc(-c3ccccc3)cc(-c3ccccc3)n2n1 | inactive
Cc1cccc(Sc2c([N+](=O)[O-])ncn2C)c1 | inactive
S=C(NCc1cccnc1)Nc1ccc(Cl)c(Cl)c1 | inactive
Cn1ccnc1C(O)c1ccc(OCc2ccccc2)cc1 (stereo not drawn) | inactive
O=C(c1cnsn1)N1CCN(c2ccccc2)CC1 | inactive
O=C(Nc1ccc(F)cc1)c1ccccc1F | inactive
CC(C)(C)NS(=O)(=O)c1ccc(CCC(=O)N2CCOCC2)cc1 | inactive
O=[N+]([O-])c1ccc(-n2nnnc2-c2ccccc2)c([N+](=O)[O-])c1 | inactive
O=c1ccc2ccc(Oc3ccc([N+](=O)[O-])cc3[N+](=O)[O-])cc2o1 | inactive
O=C(Nc1ccccc1)Oc1ccc[nH]c1=O | inactive
Cc1ccc(N)cc1-n1c(C)ccc1C | inactive
O=C(CC(NS(=O)(=O)c1ccc(Cl)cc1)c1ccco1)N1CCc2ccccc21 (stereo not drawn) | inactive
CC1CCN(C(=O)c2ccc3c(c2NCCO)C(=O)c2ccccc2C3=O)CC1 | inactive
CC(=O)Cn1cnc2sc(-c3ccccc3)cc2c1=O | inactive
COCCn1cc(C(=O)N2CCC(C)CC2)c2c3ccccc3n(C)c2c1=O | inactive
Oc1ccccc1-c1nc(/C=C/c2ccccc2)nn1-c1ccccc1 | inactive
Cc1ccc(Cn2cnc3ccccc32)cc1 | inactive
O=C(NCCCc1ccccc1)Nc1cccc(Cl)c1 | inactive

SMILES | outcome
COc1cc(NC(=O)Nc2cccc(Cl)c2)c(OC)cc1NC(=O)CN1CCCCC1 | inactive
CCCOc1ccc(C(=O)C(CCC(CNCC)C(=O)c2ccc(OCCC)cc2)CNCC)cc1 (stereo not drawn) | inactive
O=C1c2ccccc2C(=O)N1CCc1csc(-c2cccc(Cl)c2)n1 | inactive
CCOC(=O)c1ccc2c(c1)C(=O)N(C1CCCCC1)C2=O | inactive
CC(=O)c1ccc(NC(=S)NC(NC(=O)c2ccco2)C(Cl)(Cl)Cl)cc1 (stereo not drawn) | inactive
O=[N+]([O-])c1cccc(CN(CCO)Cc2ccccc2)c1 | inactive
Nc1nc(CSc2nc3ccccc3[nH]2)nc(N2CCOCC2)n1 | inactive
COC(=O)c1ccc(C(=O)OC)c(NC(=O)COc2ccccc2OC)c1 | inactive
CCN(CC)c1ccc(S(=O)(=O)Nc2cc(Cl)ccc2Cl)cc1NC(=S)NC(=O)C1CCCC1 | inactive
O=C1/C(=C/c2ccccc2)NC(=S)N1C(c1ccccc1)c1ccccc1 | inactive
CCN(CC)S(=O)(=O)c1cccc(NC(=O)Nc2cccc(C(F)(F)F)c2)c1 | inactive
Fc1cc(Br)ccc1NC(=S)Nc1ccccc1 | inactive
Nc1ccc2c(c1)C(=O)N(CC1CCCO1)C2=O (stereo not drawn) | inactive
Cc1cccc(C(=O)O/N=C2\CCSc3ccc(C)cc32)c1 | inactive
CCOC(=O)c1cnc2ccc(OC)cc2c1Nc1ccc2c(c1)OCCO2 | inactive
COc1ccccc1-n1c(SCc2cc(=O)oc3cc(O)ccc23)nc2ccccc2c1=O | inactive
COc1cccc(/C=N/n2c(C)nc3ccccc3c2=O)c1O | inactive
Cn1c(COc2ccccc2)nnc1SCc1nc2ccccc2[nH]1 | inactive
Cc1cccc(C)c1OCC(=O)Nn1c(COc2ccccc2)nc2ccccc2c1=O | inactive
Nc1nc2ccccc2n1/N=C/c1ccc(-c2ccccc2)o1 | inactive
O=C(Nc1ccc2snnc2c1)Nc1cccc2ccccc12 | inactive
CCOC(=O)C1=C(C)NC(SCc2cc(=O)[nH][nH]2)=C(C#N)C1c1cccs1 (stereo not drawn) | inactive
COc1ccc(C2CC(c3ccccc3)=NN2C(=O)COC(=O)c2cccnc2)cc1 (stereo not drawn) | inactive

SMILES | outcome
O=C(CN1C(=O)COc2ccccc21)Nc1ccc(F)cc1 | inactive
Brc1ccc2nc3c(n2c1)CCCC3 | inactive
CCCCn1c(=N)n(CC(=O)C(C)(C)C)c2ccccc21 | inactive
CCCCn1c(NCCO)nc2ccccc21 | inactive
Cc1ccc(O)c(-c2cc(-c3ccccc3C)[nH]n2)c1 | inactive
COC(=O)c1c(C)[nH]c(C(C)=O)c1C | inactive
CCN(CC(=O)Nc1ccc(N2CCOCC2)cc1)Cc1nc2ccccc2c(=O)[nH]1 | inactive
O=C(Cn1nc(Cl)nc1Cl)c1ccc2c(c1)OCCO2 | inactive
COc1ccc(Nc2ccc3c(c2)=NC2(CCCCC2)[N+]=3[O-])cc1 | inactive
CCOC(=O)N1CCN(C(=O)C(NC(=O)c2ccc(CC)cc2)C(C)C)CC1 (stereo not drawn) | inactive
CC(C)CCNC(=O)C(c1ccco1)N(Cc1ccc(F)cc1)C(=O)c1snc(C(N)=O)c1N (stereo not drawn) | inactive
O=C1c2ccccc2-c2onc3ccc(NCc4ccco4)c1c23 | inactive
CCOC(=O)c1c(C)[nH]c(C)c1C(=O)COC(=O)/C=C/c1cccc(F)c1 | inactive
COC(=O)c1ccccc1NC(=O)CS(=O)(=O)Cc1nc(-c2ccc(C)cc2)oc1C | inactive
Cc1ccc(CNC(=O)c2cccc(S(C)(=O)=O)c2)cc1 | inactive
CCOC(=O)CC(=O)CSc1nc2c(c(C)c1C#N)CCC2 | inactive
CCn1c(SCc2nc3scc(-c4ccccc4)c3c(=O)[nH]2)nnc1-c1cccs1 | inactive
CN1c2ccccc2C(C)(C)[C@]12C=Cc1cc(O)ccc1O2 | inactive
